Among the data in PubChem BioAssay are red/green cell ratio (normalised) and normalised cell number values, retold here.

Activity calls are given as the source filed them.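 How the source made its calls: active means compounds killing one labelled cell type while sparing the other, by normalised counts and ratio limits, not self-fluorescent; inactive means the rest.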

The first experiment is described as follows: differential killing of epithelial or mesenchymal cells, primary screen, imaging, PC-3E GFP, TEM4-18 mCherry, co-culture (AID 1345086).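 Further: cells exposed to compound for 72 h before imaging.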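 On red/green cell ratio (normalised): normalised mesenchymal count divided by normalised epithelial count so high means epithelial killing.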 The following applies: imaging cell counts, at 1 µM, actives lie on both sides, counts scaled to control wells, 1 = unselective.
Turning to `NC(=O)c1cc(F)c(F)cc1F`, the red/green cell ratio (normalised) is 0.98 (inactive).

Regarding `COC(=O)C[C@@H]1C2(C)C(=O)[C@@H](CC3=C4CC(O)O[C@@H](c5ccoc5)[C@]4(C)CCC32)[C@H](O)C1(C)C` (stereo partly specified), the red/green cell ratio (normalised) is 1.16 (inactive).

In the case of `CC1=CO[C@]2(C1=O)[C@H]1C(=O)O[C@]3(C[C@@H]2C)C(C)=CC(=O)O[C@]13O`, the red/green cell ratio (normalised) is 0.85 (inactive).

Regarding `C/C=C/[C@@H]1CC[C@@H]2C[C@H](C)CC[C@H]2[C@]1(C)C(=O)[C@H]1OC(=O)[C@@H](CO)N(C)C1=O`, the red/green cell ratio (normalised) was 1.09 (inactive).

For `COC(=O)[C@@H]1C(O)CC[C@H]2CN3CCc4c([nH]c5ccccc45)[C@@H]3C[C@@H]21` (stereo partly specified), the red/green cell ratio (normalised) is 1.2 (inactive).

Consider `NC(=O)c1cc(F)c(F)cc1NC1CC1`, for which the red/green cell ratio (normalised) is 1.15 (inactive).

With `COc1cc(O)c2c(c1)[C@@H](O)[C@@]13CO[C@@H](O)[C@@]1(O3)C2=O`, the red/green cell ratio (normalised) is 1.09 (inactive).

Take `CC(CCC(=O)O)[C@H]1CCC2C3C(C[C@H](O)[C@@]21C)[C@@]1(C)CC[C@@H](O)C[C@H]1C[C@H]3O` (stereo partly specified): the red/green cell ratio (normalised) was 0.97 (inactive).

Take `CO[C@H]1CC(O[C@@H]2/C(C)=C/C[C@@H]3C[C@@H](C[C@]4(C=C[C@H](C)[C@@H](C5CCCCC5)O4)O3)OC(=O)[C@@H]3C=C(C)[C@@H](O)C4OC/C(=C\C=C\[C@@H]2C)[C@]43O)O[C@@H](C)C1O[C@H]1C[C@H](OC)[C@@H](O)[C@H](C)O1` (stereo partly specified): the red/green cell ratio (normalised) is 1.04 (inactive).

As for `COC(=O)[C@@H]1OC(=O)C2OC23[C@@]1(C)CCC1[C@@]2(C)CCC(=O)C(C)(C)C2C[C@@H](OC(C)=O)[C@]13C` (stereo partly specified), the red/green cell ratio (normalised) was 1.04 (inactive).

Take `CC(=O)OC1CCC2(C)C(=CC=C3C2CCC2(C)C3CCC2C(C)/C=C/C(C)C(C)C)C1(C)C` (stereo unspecified): the red/green cell ratio (normalised) was 1.04 (inactive).

As for `COc1c(N2CC[C@@H](CN)C2)c(F)cc2c(=O)c(C(=O)O)cn(Cc3ccc(-c4ccccc4)cc3)c12`, the red/green cell ratio (normalised) was 1.14 (inactive).

On to `C#C[C@]1(O)CC[C@@H]2C3[C@H](C)CC4=C(CCC(=O)C4)[C@H]3CC[C@@]21C` (stereo partly specified), for which the red/green cell ratio (normalised) is 1.13 (inactive).

Regarding `Nc1nc2ncc(CNc3ccc(C(=O)NC(CCC(=O)O)C(=O)O)cc3)nc2c(=O)[nH]1` (stereo unspecified), the red/green cell ratio (normalised) was 1.18 (inactive).

For `CC(CC(=O)N1CCOC1=O)N1C(=S)OC[C@@H]1Cc1ccccc1` (stereo partly specified), the red/green cell ratio (normalised) was 1.09 (inactive).

For the compound `Clc1ccc(Br)cc1OCC1CCCNC1` (stereo unspecified), the red/green cell ratio (normalised) was 0.91 (inactive).

As to `CCC[C@H]1Cc2cc3c(-c4c(O)cc(O)c5c(O)c6c(cc45)C[C@H](CCC)OC6=O)c(O)cc(O)c3c(O)c2C(=O)O1`, the red/green cell ratio (normalised) was 0.9 (inactive).

For the compound `O=C1Cc2cc(O)ccc2O1`, the red/green cell ratio (normalised) was 1.26 (inactive).

Take `Nc1ncnc2c1ncn2C1C[C@H](O)[C@@H](CO)O1` (stereo partly specified): the red/green cell ratio (normalised) is 0.92 (inactive).

Regarding `CC(C)[C@@H]1CC[C@]2(CO2)[C@@H]2C(=O)OCC(C(=O)O)=C[C@H]21`, the red/green cell ratio (normalised) was 1.02 (inactive).

For the compound `COc1cc2c(c3oc4ccccc4c(=O)c13)[C@@H]1C=CO[C@@H]1O2`, the red/green cell ratio (normalised) was 0.91 (inactive).

With `COC(=O)CNC(=O)c1ccc([C@H](O)c2ccccc2)cn1`, the red/green cell ratio (normalised) was 0.87 (inactive).

As for `C[C@@]1(N)CCCCCN(c2c(F)cc3c(=O)c(C(=O)O)cn(C4CC4)c3c2Cl)C1`, the red/green cell ratio (normalised) is 1.03 (inactive).

With `CCSC(SCC)[C@@H]1NC(=O)O[C@H]1[C@H](O)[C@H](O)CO`, the red/green cell ratio (normalised) is 1 (inactive).

Turning to `O=c1c(O)c(-c2ccccc2)oc2cc(O)cc(O)c12`, the red/green cell ratio (normalised) is 0.9 (inactive).

On to `COc1c(N2CC[C@@H](CN)C2)c(F)cc2c(=O)c(C(=O)O)cn(Cc3ccc4ccccc4c3)c12`, for which the red/green cell ratio (normalised) was 1.09 (inactive).

Staying with this experiment, now noted: imaging cell counts, measured here: epithelial PC-3E GFP cell survival, at 1 µM.
In turn, `C=C1[C@@H](C)C2[C@H](Cc3c[nH]c4ccccc34)NC(=O)[C@]23C(=O)/C=C/C(=O)[C@H](OC(C)=O)/C(C)=C/[C@@H](C)C/C=C/[C@H]3[C@@H]1O` (stereo partly specified) registered a normalised cell number of 0.94.

For `O=C(C/C=C/c1ccc(O)c(O)c1)O[C@H](Cc1ccc(O)c(O)c1)C(=O)O`, the normalised cell number was 1.

With `C=C1OC(=O)C23C(O)C(=O)CC(OC12)C3C` (stereo unspecified), the normalised cell number came to 1.19.

In the case of `COC(=O)NC1[C@@H](O)C(O)C(CO)O[C@H]1Sc1ccccc1` (stereo partly specified), the normalised cell number stood at 1.06.

For `COc1c(N2CC[C@@H](CN)C2)c(F)cc2c(=O)c(C(=O)NO)cn(C3CC3)c12`, the normalised cell number was 1.04.

`COc1ccc2c(c1)CCC1C2CC[C@@]2(C)C1CC[C@@H]2O` (stereo partly specified) registered a normalised cell number of 1.46.

In the case of `O=C1OCC[C@@H]1Oc1ccc(Oc2cnc3ccc(Cl)cc3n2)cc1`, the normalised cell number was 1.22.

The compound `CCN1CCN(c2c(F)cc3c(=O)c(C(=O)O)cn4c3c2OC[C@@H]4C)CC1` registered a normalised cell number of 1.34.

Regarding `C=C/C(C)=C\CC1[C@](C)(O)CC[C@H]2C(C)(C)CCC[C@]12C` (stereo partly specified), the normalised cell number stood at 1.11.

`COC(=O)C1O[C@H](OCc2ccccc2)[C@@H](OC(C)=O)[C@@H](OC(C)=O)C1OC(C)=O` (stereo partly specified) registered a normalised cell number of 1.31.

`NC(=O)NCCCC(N)C(=O)O` (stereo unspecified) came in with a normalised cell number of 1.03.

With `CC(C)=CCCC(C)C1CC[C@@]2(C)C3=C(CC[C@]12C)C1(C)CC[C@H](O)C(C)(C)C1CC3` (stereo partly specified), the normalised cell number was 1.09.

Regarding `O=C(O)CNC(=O)c1ccc([C@H](O)c2ccccc2)cn1`, the normalised cell number was 1.15.

Compound `O=C(O)c1cn(C2CC2)c2cc(N3CCN(c4ncncn4)CC3)c(F)cc2c1=O` returned a normalised cell number of 0.88.

The compound `NC(=O)c1cc(F)c(F)cc1F` returned a normalised cell number of 1.12.

Compound `COC(=O)C[C@@H]1C2(C)C(=O)[C@@H](CC3=C4CC(O)O[C@@H](c5ccoc5)[C@]4(C)CCC32)[C@H](O)C1(C)C` (stereo partly specified) returned a normalised cell number of 0.99.

In turn, `CC1=CO[C@]2(C1=O)[C@H]1C(=O)O[C@]3(C[C@@H]2C)C(C)=CC(=O)O[C@]13O` came in with a normalised cell number of 1.16.

The compound `C/C=C/[C@@H]1CC[C@@H]2C[C@H](C)CC[C@H]2[C@]1(C)C(=O)[C@H]1OC(=O)[C@@H](CO)N(C)C1=O` showed a normalised cell number of 1.06.

`COC(=O)[C@@H]1C(O)CC[C@H]2CN3CCc4c([nH]c5ccccc45)[C@@H]3C[C@@H]21` (stereo partly specified) came in with a normalised cell number of 0.88.

Take `NC(=O)c1cc(F)c(F)cc1NC1CC1`: the normalised cell number came to 1.02.

The compound `COc1cc(O)c2c(c1)[C@@H](O)[C@@]13CO[C@@H](O)[C@@]1(O3)C2=O` showed a normalised cell number of 1.01.

With `CC(CCC(=O)O)[C@H]1CCC2C3C(C[C@H](O)[C@@]21C)[C@@]1(C)CC[C@@H](O)C[C@H]1C[C@H]3O` (stereo partly specified), the normalised cell number was found to be 1.01.

`CO[C@H]1CC(O[C@@H]2/C(C)=C/C[C@@H]3C[C@@H](C[C@]4(C=C[C@H](C)[C@@H](C5CCCCC5)O4)O3)OC(=O)[C@@H]3C=C(C)[C@@H](O)C4OC/C(=C\C=C\[C@@H]2C)[C@]43O)O[C@@H](C)C1O[C@H]1C[C@H](OC)[C@@H](O)[C@H](C)O1` (stereo partly specified): the normalised cell number turned out to be 1.06.

`COC(=O)[C@@H]1OC(=O)C2OC23[C@@]1(C)CCC1[C@@]2(C)CCC(=O)C(C)(C)C2C[C@@H](OC(C)=O)[C@]13C` (stereo partly specified) displayed a normalised cell number of 1.06.

Turning to `CC(=O)OC1CCC2(C)C(=CC=C3C2CCC2(C)C3CCC2C(C)/C=C/C(C)C(C)C)C1(C)C` (stereo unspecified), the normalised cell number amounted to 0.92.

In the case of `COc1c(N2CC[C@@H](CN)C2)c(F)cc2c(=O)c(C(=O)O)cn(Cc3ccc(-c4ccccc4)cc3)c12`, the normalised cell number was determined as 0.86.

For `C#C[C@]1(O)CC[C@@H]2C3[C@H](C)CC4=C(CCC(=O)C4)[C@H]3CC[C@@]21C` (stereo partly specified), the normalised cell number was 1.07.

For the compound `Nc1nc2ncc(CNc3ccc(C(=O)NC(CCC(=O)O)C(=O)O)cc3)nc2c(=O)[nH]1` (stereo unspecified), the normalised cell number is 1.04.

`CC(CC(=O)N1CCOC1=O)N1C(=S)OC[C@@H]1Cc1ccccc1` (stereo partly specified) came in with a normalised cell number of 0.88.

For the compound `Clc1ccc(Br)cc1OCC1CCCNC1` (stereo unspecified), the normalised cell number was found to be 1.28.

As for `CCC[C@H]1Cc2cc3c(-c4c(O)cc(O)c5c(O)c6c(cc45)C[C@H](CCC)OC6=O)c(O)cc(O)c3c(O)c2C(=O)O1`, the normalised cell number was 0.85.

As for `O=C1Cc2cc(O)ccc2O1`, the normalised cell number came out at 0.91.

Take `Nc1ncnc2c1ncn2C1C[C@H](O)[C@@H](CO)O1` (stereo partly specified): the normalised cell number was 0.99.

Compound `CC(C)[C@@H]1CC[C@]2(CO2)[C@@H]2C(=O)OCC(C(=O)O)=C[C@H]21` returned a normalised cell number of 1.02.

As to `COc1cc2c(c3oc4ccccc4c(=O)c13)[C@@H]1C=CO[C@@H]1O2`, the normalised cell number worked out at 0.44.

In the case of `COC(=O)CNC(=O)c1ccc([C@H](O)c2ccccc2)cn1`, the normalised cell number was 1.

In the case of `C[C@@]1(N)CCCCCN(c2c(F)cc3c(=O)c(C(=O)O)cn(C4CC4)c3c2Cl)C1`, the normalised cell number stood at 0.97.

Compound `CCSC(SCC)[C@@H]1NC(=O)O[C@H]1[C@H](O)[C@H](O)CO` registered a normalised cell number of 1.12.

Consider `O=c1c(O)c(-c2ccccc2)oc2cc(O)cc(O)c12`, for which the normalised cell number was 1.07.

Consider `COc1c(N2CC[C@@H](CN)C2)c(F)cc2c(=O)c(C(=O)O)cn(Cc3ccc4ccccc4c3)c12`, for which the normalised cell number was found to be 0.86.
